Laboratory results reported in the supplement of paper PMC11732987, “Enantioselective OTUD7B fragment discovery through chemoproteomics screening and high-throughput optimisation” (Communications Chemistry, 2025).

Tests used:
Test in all cases: log2 ratio of Biotin-Ahx-Ub-VS probe labelling (fragment/DMSO); higher = less target engagement (more negative = stronger competition), active = hit call of the paper (q ≤ 0.05, log2 ratio ≤ -1)
Settings in all cases: compound concentration: 200 uM; treatment time: 3 h
[1] = target: USP34 (UniProt Q70CQ2)
USP34, sequence (Q70CQ2 whole entry, the tested form may be a part): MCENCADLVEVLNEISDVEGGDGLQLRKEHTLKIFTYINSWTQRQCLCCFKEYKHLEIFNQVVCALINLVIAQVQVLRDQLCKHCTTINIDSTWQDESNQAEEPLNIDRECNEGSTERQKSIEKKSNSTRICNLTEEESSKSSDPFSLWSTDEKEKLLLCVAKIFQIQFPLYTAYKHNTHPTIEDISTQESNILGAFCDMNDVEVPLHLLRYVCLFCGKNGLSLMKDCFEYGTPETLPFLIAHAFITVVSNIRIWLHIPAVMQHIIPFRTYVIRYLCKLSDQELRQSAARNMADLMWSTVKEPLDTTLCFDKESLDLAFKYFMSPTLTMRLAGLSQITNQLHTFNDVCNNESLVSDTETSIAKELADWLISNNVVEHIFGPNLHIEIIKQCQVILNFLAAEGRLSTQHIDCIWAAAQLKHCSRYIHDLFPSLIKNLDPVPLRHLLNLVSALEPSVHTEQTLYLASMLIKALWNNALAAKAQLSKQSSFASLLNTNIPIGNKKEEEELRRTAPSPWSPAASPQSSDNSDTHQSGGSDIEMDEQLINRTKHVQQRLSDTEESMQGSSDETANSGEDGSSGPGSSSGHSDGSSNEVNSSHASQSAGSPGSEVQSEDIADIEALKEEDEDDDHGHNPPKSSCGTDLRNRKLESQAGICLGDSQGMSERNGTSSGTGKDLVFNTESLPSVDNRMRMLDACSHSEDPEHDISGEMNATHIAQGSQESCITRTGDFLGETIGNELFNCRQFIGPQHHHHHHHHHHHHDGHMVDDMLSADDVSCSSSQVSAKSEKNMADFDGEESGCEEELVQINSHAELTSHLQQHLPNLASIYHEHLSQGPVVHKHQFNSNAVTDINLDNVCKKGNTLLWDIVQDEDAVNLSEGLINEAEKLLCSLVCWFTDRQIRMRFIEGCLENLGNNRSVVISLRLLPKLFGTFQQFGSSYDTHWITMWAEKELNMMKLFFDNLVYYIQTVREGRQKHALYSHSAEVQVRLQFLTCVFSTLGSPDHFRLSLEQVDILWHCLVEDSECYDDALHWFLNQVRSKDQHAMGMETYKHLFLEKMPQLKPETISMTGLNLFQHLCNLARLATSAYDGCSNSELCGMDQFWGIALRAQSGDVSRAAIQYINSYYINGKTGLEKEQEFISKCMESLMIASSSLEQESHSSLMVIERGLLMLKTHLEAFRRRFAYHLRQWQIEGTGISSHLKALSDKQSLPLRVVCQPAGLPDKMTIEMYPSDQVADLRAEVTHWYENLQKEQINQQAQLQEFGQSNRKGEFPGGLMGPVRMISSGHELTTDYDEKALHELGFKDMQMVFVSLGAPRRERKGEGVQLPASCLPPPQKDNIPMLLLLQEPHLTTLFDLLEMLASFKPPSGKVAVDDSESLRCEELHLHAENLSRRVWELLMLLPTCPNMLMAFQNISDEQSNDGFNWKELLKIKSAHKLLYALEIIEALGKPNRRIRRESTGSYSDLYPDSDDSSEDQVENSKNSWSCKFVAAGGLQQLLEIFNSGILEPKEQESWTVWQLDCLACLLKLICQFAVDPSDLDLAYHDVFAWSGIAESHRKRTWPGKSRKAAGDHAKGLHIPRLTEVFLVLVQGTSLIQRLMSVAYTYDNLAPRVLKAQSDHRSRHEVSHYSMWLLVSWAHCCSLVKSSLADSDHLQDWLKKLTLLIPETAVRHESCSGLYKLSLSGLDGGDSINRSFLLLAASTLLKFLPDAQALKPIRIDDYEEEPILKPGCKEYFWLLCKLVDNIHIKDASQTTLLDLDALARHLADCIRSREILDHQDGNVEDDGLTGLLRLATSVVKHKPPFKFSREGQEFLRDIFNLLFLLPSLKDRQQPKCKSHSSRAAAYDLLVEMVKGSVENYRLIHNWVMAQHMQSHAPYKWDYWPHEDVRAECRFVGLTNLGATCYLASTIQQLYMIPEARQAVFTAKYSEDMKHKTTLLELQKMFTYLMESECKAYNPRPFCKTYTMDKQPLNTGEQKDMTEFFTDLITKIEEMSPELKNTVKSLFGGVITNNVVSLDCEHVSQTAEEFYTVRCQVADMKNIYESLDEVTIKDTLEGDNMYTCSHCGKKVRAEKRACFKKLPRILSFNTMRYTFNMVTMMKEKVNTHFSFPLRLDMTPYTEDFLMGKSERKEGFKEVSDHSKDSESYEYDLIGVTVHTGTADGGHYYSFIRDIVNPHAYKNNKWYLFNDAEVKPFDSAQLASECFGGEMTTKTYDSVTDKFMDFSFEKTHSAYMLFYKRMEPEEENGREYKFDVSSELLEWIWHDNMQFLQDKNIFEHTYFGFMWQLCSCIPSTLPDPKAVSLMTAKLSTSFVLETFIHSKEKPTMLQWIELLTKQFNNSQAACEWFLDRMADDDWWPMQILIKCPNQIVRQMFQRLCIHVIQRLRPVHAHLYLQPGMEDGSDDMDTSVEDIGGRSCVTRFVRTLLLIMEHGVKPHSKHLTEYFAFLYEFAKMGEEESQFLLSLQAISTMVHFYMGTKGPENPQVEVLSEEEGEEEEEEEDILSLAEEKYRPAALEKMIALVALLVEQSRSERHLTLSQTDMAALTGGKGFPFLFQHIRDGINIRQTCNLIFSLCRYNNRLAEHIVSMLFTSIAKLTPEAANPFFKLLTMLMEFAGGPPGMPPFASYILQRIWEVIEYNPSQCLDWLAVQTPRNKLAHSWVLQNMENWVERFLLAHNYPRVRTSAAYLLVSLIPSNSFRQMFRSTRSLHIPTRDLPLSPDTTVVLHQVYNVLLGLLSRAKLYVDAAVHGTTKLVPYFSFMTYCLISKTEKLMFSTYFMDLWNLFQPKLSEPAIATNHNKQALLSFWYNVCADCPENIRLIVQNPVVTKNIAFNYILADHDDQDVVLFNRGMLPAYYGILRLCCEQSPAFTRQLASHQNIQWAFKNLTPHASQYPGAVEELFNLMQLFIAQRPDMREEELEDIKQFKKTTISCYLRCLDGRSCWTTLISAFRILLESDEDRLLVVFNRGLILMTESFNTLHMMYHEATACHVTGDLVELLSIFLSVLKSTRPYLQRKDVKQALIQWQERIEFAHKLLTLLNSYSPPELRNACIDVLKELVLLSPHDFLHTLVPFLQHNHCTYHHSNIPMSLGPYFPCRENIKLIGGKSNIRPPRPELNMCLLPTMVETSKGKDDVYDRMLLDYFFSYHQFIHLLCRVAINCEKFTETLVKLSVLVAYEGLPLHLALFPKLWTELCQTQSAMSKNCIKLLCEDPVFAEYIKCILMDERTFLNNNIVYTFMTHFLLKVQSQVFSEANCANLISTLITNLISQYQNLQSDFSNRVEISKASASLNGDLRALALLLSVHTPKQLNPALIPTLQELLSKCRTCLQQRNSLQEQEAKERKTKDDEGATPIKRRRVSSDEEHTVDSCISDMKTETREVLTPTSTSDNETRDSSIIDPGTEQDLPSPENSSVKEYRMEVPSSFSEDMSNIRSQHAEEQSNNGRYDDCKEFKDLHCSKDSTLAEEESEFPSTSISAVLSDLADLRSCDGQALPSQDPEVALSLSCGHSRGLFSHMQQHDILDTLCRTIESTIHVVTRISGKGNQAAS
In short: (§1)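 Each value is an average log2 ratio of fragment to vehicle, tested by unpaired t-test. The underlying Spectronaut label-free quantities were global-median-normalised, and only proteins with ≥2 unique peptides were included. Triplicate HEK293T lysate samples (495 µg) were exposed to fragment at 200 µM or vehicle for 3 h, then to Biotin-Ahx-Ub-VS at 0.5 µM final for 1 h, before NeutrAvidin enrichment of labelled DUBs, LysC and trypsin digestion, and diaPASEF LC-MS/MS.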

[2] = target: T1, USP36 (UniProt Q9P275)
T1 sequence (whole entry): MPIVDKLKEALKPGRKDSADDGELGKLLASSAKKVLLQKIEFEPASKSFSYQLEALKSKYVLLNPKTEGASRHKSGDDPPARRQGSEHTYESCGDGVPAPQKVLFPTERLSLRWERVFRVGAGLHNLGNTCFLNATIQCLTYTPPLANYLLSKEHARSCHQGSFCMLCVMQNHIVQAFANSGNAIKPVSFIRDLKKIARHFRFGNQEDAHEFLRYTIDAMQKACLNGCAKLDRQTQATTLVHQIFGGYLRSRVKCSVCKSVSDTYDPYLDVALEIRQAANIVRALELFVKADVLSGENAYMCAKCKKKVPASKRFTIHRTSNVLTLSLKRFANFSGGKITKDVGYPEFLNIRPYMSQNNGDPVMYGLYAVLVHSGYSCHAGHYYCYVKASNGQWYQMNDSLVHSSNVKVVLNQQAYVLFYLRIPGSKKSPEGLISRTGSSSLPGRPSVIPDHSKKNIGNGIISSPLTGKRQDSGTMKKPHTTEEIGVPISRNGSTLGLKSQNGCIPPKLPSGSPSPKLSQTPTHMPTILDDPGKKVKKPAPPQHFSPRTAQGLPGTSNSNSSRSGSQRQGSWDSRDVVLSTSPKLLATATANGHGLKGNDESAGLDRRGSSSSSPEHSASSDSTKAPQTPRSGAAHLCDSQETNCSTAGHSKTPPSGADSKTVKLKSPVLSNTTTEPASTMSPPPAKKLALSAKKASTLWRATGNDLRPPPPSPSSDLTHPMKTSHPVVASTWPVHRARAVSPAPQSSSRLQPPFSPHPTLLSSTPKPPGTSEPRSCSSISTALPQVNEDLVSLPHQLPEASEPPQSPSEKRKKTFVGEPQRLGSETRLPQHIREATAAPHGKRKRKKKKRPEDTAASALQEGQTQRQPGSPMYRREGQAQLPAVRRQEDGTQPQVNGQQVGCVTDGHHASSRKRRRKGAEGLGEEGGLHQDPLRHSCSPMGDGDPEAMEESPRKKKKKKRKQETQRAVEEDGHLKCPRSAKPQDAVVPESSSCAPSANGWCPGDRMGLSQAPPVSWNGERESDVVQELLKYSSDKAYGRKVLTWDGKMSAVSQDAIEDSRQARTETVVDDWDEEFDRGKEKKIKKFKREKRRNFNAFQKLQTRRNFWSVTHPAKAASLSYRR
In short: as §1

[3] = target: T2, USP38 (UniProt Q8NB14)
T2 sequence (whole entry): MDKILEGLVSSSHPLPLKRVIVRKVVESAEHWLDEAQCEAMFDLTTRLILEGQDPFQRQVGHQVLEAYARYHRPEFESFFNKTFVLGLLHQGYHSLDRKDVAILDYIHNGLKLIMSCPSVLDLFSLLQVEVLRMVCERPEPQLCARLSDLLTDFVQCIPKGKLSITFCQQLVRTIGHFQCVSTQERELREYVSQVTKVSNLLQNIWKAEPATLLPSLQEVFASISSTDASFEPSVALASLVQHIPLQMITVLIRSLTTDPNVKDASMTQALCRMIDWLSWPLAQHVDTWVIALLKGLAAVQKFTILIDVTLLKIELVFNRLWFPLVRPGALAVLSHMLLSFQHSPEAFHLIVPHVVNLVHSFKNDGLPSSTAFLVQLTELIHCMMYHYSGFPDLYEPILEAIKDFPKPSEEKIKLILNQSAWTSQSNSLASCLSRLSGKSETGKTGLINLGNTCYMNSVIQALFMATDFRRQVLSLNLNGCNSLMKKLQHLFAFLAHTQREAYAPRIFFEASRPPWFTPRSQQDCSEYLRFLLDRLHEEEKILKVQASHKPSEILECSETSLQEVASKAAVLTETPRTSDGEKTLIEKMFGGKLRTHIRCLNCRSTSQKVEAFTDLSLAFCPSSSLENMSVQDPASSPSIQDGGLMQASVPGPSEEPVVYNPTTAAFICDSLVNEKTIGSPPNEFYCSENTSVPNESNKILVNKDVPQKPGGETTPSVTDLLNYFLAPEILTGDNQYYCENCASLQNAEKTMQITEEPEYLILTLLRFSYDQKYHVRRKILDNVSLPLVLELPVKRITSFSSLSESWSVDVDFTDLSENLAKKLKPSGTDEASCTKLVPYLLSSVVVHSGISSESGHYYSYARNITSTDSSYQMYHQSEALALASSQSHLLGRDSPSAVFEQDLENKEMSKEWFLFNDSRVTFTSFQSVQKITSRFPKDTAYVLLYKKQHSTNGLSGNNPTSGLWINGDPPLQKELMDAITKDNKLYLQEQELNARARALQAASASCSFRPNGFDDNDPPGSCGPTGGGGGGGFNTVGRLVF
In short: as §1

[4] = target: T3, USP39 (UniProt Q53GS9)
T3 sequence (whole entry): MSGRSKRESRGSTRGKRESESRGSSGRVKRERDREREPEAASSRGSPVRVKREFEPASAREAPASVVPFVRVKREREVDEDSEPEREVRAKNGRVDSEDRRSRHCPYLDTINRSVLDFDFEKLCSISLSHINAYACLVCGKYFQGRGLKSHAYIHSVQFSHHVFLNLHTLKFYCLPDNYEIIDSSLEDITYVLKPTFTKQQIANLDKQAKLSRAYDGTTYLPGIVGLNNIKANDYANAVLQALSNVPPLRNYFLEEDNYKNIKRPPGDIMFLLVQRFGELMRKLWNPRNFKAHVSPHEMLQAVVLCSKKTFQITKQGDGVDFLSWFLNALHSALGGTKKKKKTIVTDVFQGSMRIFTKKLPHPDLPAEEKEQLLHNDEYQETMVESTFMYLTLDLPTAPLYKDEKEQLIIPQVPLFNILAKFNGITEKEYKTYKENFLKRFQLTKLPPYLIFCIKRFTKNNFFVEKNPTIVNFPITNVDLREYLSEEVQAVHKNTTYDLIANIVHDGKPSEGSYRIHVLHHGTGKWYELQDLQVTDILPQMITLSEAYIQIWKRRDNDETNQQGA
In short: as §1

[5] = target: T4, USP4 (UniProt Q13107)
T4 sequence (whole entry): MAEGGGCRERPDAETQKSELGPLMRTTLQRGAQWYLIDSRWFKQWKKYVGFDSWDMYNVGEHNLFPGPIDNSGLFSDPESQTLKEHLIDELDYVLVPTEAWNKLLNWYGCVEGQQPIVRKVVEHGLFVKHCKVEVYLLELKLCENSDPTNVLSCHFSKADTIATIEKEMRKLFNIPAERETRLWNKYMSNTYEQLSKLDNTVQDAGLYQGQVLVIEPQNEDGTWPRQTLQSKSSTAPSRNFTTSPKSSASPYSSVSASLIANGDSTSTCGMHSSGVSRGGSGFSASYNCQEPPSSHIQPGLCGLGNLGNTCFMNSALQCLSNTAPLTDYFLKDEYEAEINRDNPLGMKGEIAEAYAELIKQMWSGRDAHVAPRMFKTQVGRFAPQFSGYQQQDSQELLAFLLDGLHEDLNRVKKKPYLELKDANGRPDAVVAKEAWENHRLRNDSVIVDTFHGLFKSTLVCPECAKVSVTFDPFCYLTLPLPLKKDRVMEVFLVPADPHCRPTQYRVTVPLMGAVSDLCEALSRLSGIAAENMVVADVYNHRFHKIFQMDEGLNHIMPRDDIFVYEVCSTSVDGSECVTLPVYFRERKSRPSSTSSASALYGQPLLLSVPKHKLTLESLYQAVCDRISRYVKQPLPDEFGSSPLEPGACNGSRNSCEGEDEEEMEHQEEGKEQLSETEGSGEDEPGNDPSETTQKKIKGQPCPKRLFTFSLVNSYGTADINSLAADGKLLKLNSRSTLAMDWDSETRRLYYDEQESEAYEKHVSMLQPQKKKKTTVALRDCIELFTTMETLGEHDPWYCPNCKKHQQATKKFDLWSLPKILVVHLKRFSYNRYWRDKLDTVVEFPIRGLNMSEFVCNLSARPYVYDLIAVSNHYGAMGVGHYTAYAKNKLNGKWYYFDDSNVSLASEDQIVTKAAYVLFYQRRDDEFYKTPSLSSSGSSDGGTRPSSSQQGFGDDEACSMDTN
In short: as §1

Measured: log2 ratio of Biotin-Ahx-Ub-VS probe labelling

Cc1cccc(N(CCC#N)C(=O)CCl)c1C
inactive: [1] -0.119 | [2] -0.0707 | [3] -0.0489 | [4] -0.305 | [5] 0.163
